Hits are enriched below; roughly 5.4% of the tested compounds scored in any of these assays.
NR0B1 inh: DAX1 (NR0B1) inhibitors, primary screen, cell-based, HEK293, Gal4-DAX1, luciferase luminescence; Nuclear receptor subfamily 0 group B member 1 (Homo sapiens), P51843; HEK293 Gal4-DAX1 luciferase reporter; inhibition, % at 6.75 µM; hit rate 0.99% among 340,000; AID 504766, 2011;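 active = inhibition above the mean over all tested compounds plus 3 SD, cut at about 4.2% in these data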;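 note: inhibition shows as a rise in luminescence from relieved DAX1 repression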
Target sequence (P51843 207-470 limits assumed): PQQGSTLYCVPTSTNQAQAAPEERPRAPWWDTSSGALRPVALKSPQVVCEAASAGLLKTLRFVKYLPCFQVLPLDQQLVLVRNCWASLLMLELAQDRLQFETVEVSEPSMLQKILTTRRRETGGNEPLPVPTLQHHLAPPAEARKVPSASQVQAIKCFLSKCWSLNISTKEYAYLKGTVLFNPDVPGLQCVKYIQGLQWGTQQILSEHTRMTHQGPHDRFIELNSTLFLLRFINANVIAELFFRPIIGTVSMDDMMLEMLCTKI
HSF-1 act: HSF-1 activators, primary screen, NIH3T3-HGL cells, MG132 stress, luminescence, single point; activation, % at 9 µM; hit rate 1.7% among 300,000; AID 504408, 2011; NIH3T3-HGL HSF-1 luciferase reporter, 8 h; 100% = twice DMSO control signal;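 active = mean replicate activation of at least 50% with a set share of replicates each reaching 50%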
GAA850 FXN act: FXN promoter activators, primary screen, cell-based, luciferase luminescence, HEK293 lucGAA850; hit rate 0.56% among 360,000; activation, % at 6 µM; AID 540364, 2011; HEK293 lucGAA850 FXN promoter luciferase reporter, 24 h; percent of 10 µM SAHA response;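 active = activation above the average of all compounds screened plus 3 SD, cutoff fixed separately per campaign, cut at about 7.5% in these data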
HSF1 inh: HSF1 inhibitors in luciferase reporter cells, primary screen, cell-based, NIH3T3, luminescence; NIH3T3-HGL HSE-luciferase, MG132-induced, luminescence 8 h; hits give low values; activity change, negative = inhibition, % at 7.5 µM (by protocol); AID 2098, 2009; hit rate 0.77% among 300,000;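 active = more than half of replicate wells show activity change below -50%, luminescence cut by over half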;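 note: luciferase reports HSF-1 transcriptional activity via heat shock element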
AHR activator: AHR activators, primary screen, cell-based, luminescence, luciferase reporter, human | activation, % at 5 µM | hit rate 2.5% among 320,000 | AID 2796, 2010 | AHR-responsive luciferase reporter cells | Aryl hydrocarbon receptor (Homo sapiens), P35869; in the data active = activation above about 47%
Large screens that a line does not name were inactive.

Nc1cc(-c2ccco2)no1	HSF-1 act 72
Cc1cccc(N/C(N)=N/c2nc(C(F)(F)F)cc(C(F)(F)F)n2)c1	AHR activator 68.5
COc1ccc(OC)c(C(=O)N/N=C/c2ccccn2)c1	NR0B1 inh 4.6
Nc1nc(-c2ccc(Cl)cc2Cl)cn1N	AHR activator 64.5
NNc1nc(-c2ccccc2)nc2sc3c(c12)CCCC3	AHR activator 75
Cc1ccc(SCc2nc3ccccc3[nH]2)cc1	HSF-1 act 90
CCOc1ccccc1NC(=O)c1ccc2ccccc2c1	AHR activator 67
O=c1cc(-c2ccc(O)c(O)c2)oc2cc(O)cc(O)c12	GAA850 FXN act 11
CC(C)C(NC(=O)c1ccc(F)cc1)C(=O)N1CCN(c2ccccn2)CC1 (centres undefined)	none (no result: HSF-1 act, HSF1 inh)
Clc1ccccc1OCCCCn1ccnc1	AHR activator 74
COc1ccc(/C=N/Nc2ccccn2)c(OC)c1OC	none
CCOC(=O)COc1ccc(Br)cc1/C=C/c1[nH]c(=O)[nH]c(=O)c1[N+](=O)[O-]	HSF-1 act 85
Cc1c(N(C)S(=O)(=O)c2cccc(C(=O)NC(C)C)c2)c(=O)n(-c2ccccc2)n1C	HSF-1 act 62
CN(C)c1ccc(NC(=S)c2ccccn2)cc1	none
Cc1ccc(-c2nc(N)c3c(-c4ccc(C)cc4)nn(C(C)(C)C)c3n2)cc1	none
COc1cccc(OCc2cc(/C=N/Nc3ccc(C(=O)O)cc3)ccc2OC)c1	HSF1 inh -73
COc1cc(C)c(C(=O)Oc2cc(C)c(C(=O)O)c(O)c2C)c(OC)c1C	NR0B1 inh 4.3
Fc1ccccc1Oc1nc(-c2ccncc2)nc2ccccc12	none
O=C(CN1C(=O)NC2(CCCCCC2)C1=O)NCCc1ccccc1	none (no result: HSF-1 act, HSF1 inh)
COc1ccc(C2C(CC(=O)O)=C(Nc3ccccc3)C(=O)N2c2ccccc2)cc1 (centres undefined)	HSF-1 act 64
CCOc1ccc(NC(=O)c2ccc(NC(=O)CSc3nc4ccccc4c(=O)[nH]3)cc2)cc1	none
COc1ccc(C(=O)N2CCCC(c3nc(-c4cccs4)no3)C2)cc1 (centres undefined)	HSF-1 act 59
O=C(CN1CCN(C(=O)C2CC2)CC1)Nc1cc(C(F)(F)F)cc(C(F)(F)F)c1	none (no result: HSF-1 act, HSF1 inh)
Fc1ccc(NC(=S)NN=Cc2ccccc2Cl)cc1	none (no result: HSF-1 act, HSF1 inh, AHR activator)
COCCCNC(=O)C[C@H]1C[C@H](C(=O)N2CCCCC2)[C@@]2(CCc3ccccc3)c3[nH]c4cc(CCC(=O)N(C)C)ccc4c3CCN2C1=O	none (no result: HSF-1 act, HSF1 inh, AHR activator)
COC(=O)c1cccc(NS(=O)(=O)c2ccc(OC)c(C(=O)N3CCOCC3)c2)c1C	none
O=C(Nc1ccc(F)cc1F)c1cc(-c2ccco2)nc2ccccc12	none
CCOC(=O)C1=NN(C(=O)c2ccc(C)cc2)C(O)(c2ccc(Cl)cc2)C1 (centres undefined)	HSF-1 act 166
CC(C)OC(=O)C(C)Nc1ccc(F)c(Cl)c1 (centres undefined)	none
C[C@H](CO)N1C[C@H](C)[C@@H](CN(C)C(=O)Nc2ccc(C(F)(F)F)cc2)Oc2ccc(NS(=O)(=O)c3ccccc3)cc2C1=O	none (no result: HSF-1 act, HSF1 inh)
CCCn1c(C)cs/c1=N\C(=S)Nc1ccccc1	AHR activator 48
CC(NC(=O)c1cn(C(C)c2ccccc2F)nn1)c1ccncc1 (centres undefined)	none
COc1ccc(C2c3ccc4ccccc4c3Oc3ncn(CCO)c(=N)c32)cc1OC (centres undefined)	none
Cc1cc(NC(=O)CSc2nnc(C)n2-c2ccccc2C)no1	NR0B1 inh 4.2
O=C(/C=C/c1c(Cl)cccc1Cl)NCCCn1ccnc1	AHR activator 47.6 (no result: NR0B1 inh)
O=C1CCCC(=O)C1=C1SCCCS1	NR0B1 inh 4.5
COc1cccc(NC(=O)CSc2c3c(nc4ccccc24)CCCC3)c1	HSF-1 act 62.0
C=CCN(CC=C)C(=S)NC(=O)c1ccc(-c2ccccc2)cc1	none
COCCn1c(SCC(=O)NCC2CCCO2)nc2c([nH]c3ccccc32)c1=O (centres undefined)	AHR activator 59
Cc1ccc(C(O)c2ncc(-c3ccc(C(F)(F)F)cc3)[nH]2)cc1F (centres undefined)	none (no result: NR0B1 inh, HSF-1 act, HSF1 inh, AHR activator)
COc1ccc(-c2[nH]ncc2/C=C(\C#N)C(=O)NC2CC2)cc1	none
CCS(=O)(=O)N1CCN(C(=O)c2ccc(-c3ccccc3)cc2)CC1	none
NC(=O)c1ccccc1NC(=O)/C=C/c1c(Cl)cccc1Cl	HSF-1 act 83
OC(c1ccccc1)c1nc(-c2cccs2)cs1 (centres undefined)	none (no result: NR0B1 inh, HSF-1 act, HSF1 inh, AHR activator)
C=CCn1c(C)nnc1SCC(=O)Nc1cc(S(=O)(=O)N2CCCC2)ccc1Cl	none (no result: HSF-1 act, HSF1 inh, AHR activator)
COc1cccc(-n2c([S-])c(C(=O)Nc3ccc(S(=O)(=O)N4CCOCC4)cc3)[n+]3cc(C(N)=O)ccc23)c1	NR0B1 inh 4.2, AHR activator 65
COc1cc2cc(c1Cl)N(C)C(=O)CC(OC(=O)C(C)N(C)C(C)=O)C1(C)OC1C(C)C1CC(O)(NC(=O)O1)C(OC)C=CC=C(C)C2 (centres undefined)	none (no result: HSF-1 act, HSF1 inh, AHR activator)
COc1ccc(-n2c(SCC(=O)Nc3cccc(S(N)(=O)=O)c3)nc3ccccc3c2=O)cc1OC	none
COc1ccc(-c2csc(Nc3cccnc3)n2)cc1	AHR activator 54
O=c1[nH]nc(-c2ccccc2)cc1-c1ccccc1	none
COc1cccc(/C=N/NC(=O)c2cnn(-c3ccccc3)c2N)c1	AHR activator 68.2
CCCCNC(=O)Nc1nc2ccc(CC)cc2s1	none
NNc1nc2c(Cl)ccc(Cl)c2s1	AHR activator 56
c1ccc(OCc2nc3ccccc3s2)cc1	NR0B1 inh 5.8
Cc1cc(N=Nc2ccccc2)cc(C)c1NC(=O)C(F)(F)F	NR0B1 inh 5.1 (no result: HSF-1 act, HSF1 inh, AHR activator)
Cc1[nH][nH]c(=O)c1C=NCc1cccnc1	none
CN(CC(=O)Nc1ccc(Cl)c(C(F)(F)F)c1)C(=O)CCNC(=O)c1ccco1	none
Nc1c(N(CCO)C(=O)/C=C/c2ccco2)c(=O)[nH]c(=O)n1Cc1ccccc1	none
Cc1cc(/C=C2\SC(=S)N(C)C2=O)c(C)n1-c1cccc(O)c1	none
N#C/C(=C\c1cccnc1)c1nc2c(s1)CCCC2	HSF-1 act 107
CC(Sc1ccc(Cl)cc1)C(=O)NCC(c1ccco1)N1CCCCC1 (centres undefined)	none
Cn1nc(C(C)(C)C)cc1NC(=O)C1(C)CCN1C(=O)C1(c2ccccc2)CC1 (centres undefined)	none (no result: NR0B1 inh, HSF-1 act, HSF1 inh, AHR activator)
COc1ccc(N=C2SCC(=O)N2c2ccc(OC)cc2)cc1	none (no result: HSF-1 act, HSF1 inh)
C=CS(=O)(=O)c1sc(Cl)c(N2CCOCC2)c1[N+](=O)[O-]	HSF-1 act 74 (no result: AHR activator)
O=C(CSc1ccc2nnc(CCNC(=O)c3ccccc3)n2n1)NCc1ccc(F)cc1	none
COc1cc(OC)cc(C(=O)Nc2ccc(NC(=O)c3ccco3)c(C)c2)c1	none
COc1cc(NC(=O)C(C)C)ccc1NC(=O)c1cc2ccccc2o1	NR0B1 inh 6.1
COc1cc2c(cc1OC)-c1cc(Nc3ccccc3)nc(=O)n1CC2	none

Compound activity deposited in PubChem BioAssay by several laboratories.
